One test deals with Staphylococcus aureus. The conditions noted are these: Concentration 32 ug.mL-1, ASSAY_TEST Inhibition of Bacterial Growth, detection method Absorption (OD600), MEDIA CAMHB, plate type 384well, NBS, CORNING #3640, time 18 hr.
The next test has as its system Escherichia coli. The note with it: Concentration 32 ug.mL-1, ASSAY_TEST Inhibition of Bacterial Growth, detection method Absorption (OD600), MEDIA CAMHB, plate type 384well, NBS, CORNING #3640, time 18 hr.

Several values for one entry are separate records, joined by “and”; a condition that tells them apart may be missing. Identical values can stand only once. Potency and affinity values are given separately.

As for `C#CCN(C)Cc1cc2cc(OCCCC3CCN(Cc4ccc(OC)c5ncccc45)CC3)ccc2n1C`, the Inhibition in the test with Staphylococcus aureus is 8.98%; in the test with Escherichia coli it was -14.67%.
On to `C#CCN1CCc2nc3nc(NC4CCN(Cc5ccccc5)CC4)c(C#N)cc3c(N)c2C1`, for which the figures for the Inhibition with Staphylococcus aureus and with Escherichia coli were 26.68% and -8.32%, respectively.
For the compound `COc1nc2nc3c(c(N)c2cc1C#N)CN(Cc1ccccc1)CC3`, the results for the Inhibition in the test with Staphylococcus aureus and in the test with Escherichia coli were 9.36% and 4.83%, respectively.
For `COc1cccc(C2c3ccc4ccccc4c3OC(=NBr)C2(Br)C#N)c1` (stereo unspecified), the values for the Inhibition with Staphylococcus aureus and with Escherichia coli were 27.48% and -7.21%, respectively.
Turning to `ClCCC1CCN(Cc2ccccc2)CC1`, the Inhibition in the test on Staphylococcus aureus amounted to 26.32%; in the test on Escherichia coli, 16.74%.
Turning to `COc1ccc(-c2cc(-c3cc4ccc(OC)cc4nc3Cl)cc(=O)[nH]2)cc1`, the Inhibition is recorded as 18.65% in the test on Staphylococcus aureus and -13.67% with Escherichia coli.
In the case of `COc1ccc(-c2c(C#N)c(=O)oc3c2ccc2ccccc23)cc1`, the Inhibition is 29.57% and 19.64% with Staphylococcus aureus (32 ug/mL); -26.6% and -23.12% with Escherichia coli (32 ug/mL).
Consider `C#CCNc1ncc(C#N)c(N)n1`, for which the values for the Inhibition in the test on Staphylococcus aureus and with Escherichia coli were 8.61% and -16.66%, respectively.
For the compound `Nc1c2c(nc3c1C(c1c(Cl)cccc1Cl)c1ccc4ccccc4c1O3)CCCC2` (stereo unspecified), the Inhibition is 2.04% in the test with Staphylococcus aureus and 3.11% in the test on Escherichia coli.
Take `C#CCN(C)c1nc(OC)c(C#N)cc1C#N`: the Inhibition in the test with Staphylococcus aureus is 10.54%; in the test with Escherichia coli, -19.1%.
In the case of `C=C=CCN(C)Cc1cc2ccccc2n1C.O=C(O)C(=O)O`, the Inhibition is 31.58% with Staphylococcus aureus and -19.52% in the test with Escherichia coli.
The matching figures for `NC(=O)N/N=C/c1c[nH]c2ccccc12`: 3.48% and 5.19%.
`CNC(=O)c1cc2cc(OCc3ccccc3)ccc2n1C`: the Inhibition in the test on Staphylococcus aureus is listed as 23.23%; in the test with Escherichia coli, -13.67%.
In the case of `CCOC(=O)c1cc2cc(OC(=O)Oc3ccc([N+](=O)[O-])cc3)ccc2[nH]1`, the Inhibition is reported as 13.73% in the test with Staphylococcus aureus and -33.4% in the test on Escherichia coli.
In the case of `C#CCN(C)Cc1cc2cc(OCOc3ccc4c(c3)cc(CN(C)CC#C)n4C)ccc2n1C`, the Inhibition with Staphylococcus aureus was 15.95%; in the test with Escherichia coli, -10.88%.
The matching figures for `Cc1ccc(C(O)SNNc2nc(C)nc3c2c(C)nn3-c2ccccc2)cc1` (stereo unspecified): 4.03% and 5.46%.
The like results for `COc1cc(C2c3c(nc4c(c3N)CCC4)Oc3ccc4ccccc4c32)ccc1O` (stereo unspecified) were, in that order, 11.79% and 11.06%.
The matching figures for `N#C[C@]1(Br)C(=N)Oc2ccc3ccccc3c2[C@@H]1c1ccc([N+](=O)[O-])cc1`: 26.21% and 11.8%.
With `CN(C)c1cccc(C(=O)c2cccc(N(C)C)c2)c1`, the Inhibition was found to be 23.31% with Staphylococcus aureus and 7.89% with Escherichia coli.
For `Cc1ccc(C2C(C#N)=C(N)Oc3c2ccc2ccccc32)cc1` (stereo unspecified), the Inhibition in the test on Staphylococcus aureus was -4.2%; with Escherichia coli, -2.25%.
Take `C#CCNC(=O)c1cc2cc(OCCCC3CCN(Cc4ccccc4)CC3)ccc2[nH]1`: the figures for the Inhibition in the test on Staphylococcus aureus and in the test with Escherichia coli were 18.56% and -12.4%, respectively.
Regarding `Cn1ccnc1C1c2ccc3cccnc3c2Oc2nc3c(c(N)c21)CCCCC3` (stereo unspecified), the Inhibition in the test with Staphylococcus aureus is on record as 21.02%; in the test on Escherichia coli it was -10.34%.
With `C#CCN(C)Cc1cc2cc(OCCC3CCN(Cc4ccccc4)CC3)ccc2n1C.Cl`, the Inhibition with Staphylococcus aureus is recorded as 28.43%; in the test with Escherichia coli it was -29.82%.
The like results for `O=C1OC(c2ccc([N+](=O)[O-])cc2)=NC1=Cc1ccccc1` were, in that order, 12.67% and 13.11%.
As for `N#Cc1cc(C#N)c(NCCC2CCN(Cc3ccccc3)CC2)nc1N`, the Inhibition in the test with Staphylococcus aureus is 49.11%; in the test with Escherichia coli, -25.69%.
As to `C#CCNc1nc(Cl)c(C#N)c(-c2ccccc2)c1C#N`, the Inhibition stood at 4.06% with Staphylococcus aureus and 10.8% in the test with Escherichia coli.
Turning to `Cc1ccc(CNNC(=O)c2cc3ccccc3n2C)cc1`, the Inhibition in the test on Staphylococcus aureus is recorded as -9.87%; in the test with Escherichia coli it was -8.9%.
`CSC1=NC(=Cc2cn(C(c3ccccc3)(c3ccccc3)c3ccccc3)c3ccccc23)C(=O)N1C`: the values for the Inhibition with Staphylococcus aureus and in the test with Escherichia coli were -1.08% and 9.28%, respectively.
The matching figures for `CN(C)c1nc(N)c(C#N)c(-c2ccccc2)c1C#N`: 7.52% and 0.57%.
For the compound `Cc1nc2c3cnn(-c4ccccc4)c3ncn2n1`, the figures for the Inhibition with Staphylococcus aureus and with Escherichia coli were 15.5% and 11.4%, respectively.
The matching figures for `COC(=O)C(=Cc1ccc(OC)cc1)NC(=O)c1ccccc1`: 17.26% and 11.52%.
In the case of `COc1ccc(CNNC(=O)c2cc3ccccc3[nH]2)cc1O`, the Inhibition in the test with Staphylococcus aureus is 5.63%; in the test with Escherichia coli, 2.63%.
On to `N#CC1=C(N)Oc2ccc3ccccc3c2C1`, for which the Inhibition was 5.91% in the test on Staphylococcus aureus and -5.32% with Escherichia coli.

The record behind these values is ChEMBL document CHEMBL4513135, “CO-ADD screening of IQOG CSIS (Spain) compounds”.
